Reference: article PMC7819943, “Rice protein-binding microarrays: a tool to detect cis-acting elements near promoter regions in rice”
In all, about 68,000 sequences were measured (“fluorescence intensity (a.u.)”: median about 9,100, highest 2% from about 16,000 on). Only a selection was taken, and the highest values are over-represented in it overall.

Target: OsWRKY34 (Oryza sativa, UniProt Q0JBA9 1-250)
Experiment: protein-binding microarray (RPBM); PBS, 2% BSA, 51.3 ng/ul salmon testes DNA, 50 uM zinc acetate, 200 nM TF, 25 C, 1 h; high values mean tight binding
Conditions: protein: recombinant; tags: N-terminal polyhistidine and DsRed monomer fusion (pET32a); label: CyDye5-dUTP incorporated in the synthesized complementary strand; 3' TTTTT single-stranded linker to array surface; dsDNA, one strand shown
How it was run: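 Transcription factors were made in E. coli BL21-CodonPlus as N-terminal fusions to a polyhistidine tag and DsRed, then purified on Ni–NTA. After primer extension with Cy5-dUTP and blocking with 2% BSA, a custom Agilent array was exposed for 1 h at 25 °C to 200 nM protein in PBS, 2% BSA, salmon testes DNA and 50 µM zinc acetate. Washed arrays were scanned on an Axon 4000B, and the binding signal is per-feature fluorescence intensity in arbitrary units.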

OsWRKY34, sequence (Q0JBA9 entry or part of it): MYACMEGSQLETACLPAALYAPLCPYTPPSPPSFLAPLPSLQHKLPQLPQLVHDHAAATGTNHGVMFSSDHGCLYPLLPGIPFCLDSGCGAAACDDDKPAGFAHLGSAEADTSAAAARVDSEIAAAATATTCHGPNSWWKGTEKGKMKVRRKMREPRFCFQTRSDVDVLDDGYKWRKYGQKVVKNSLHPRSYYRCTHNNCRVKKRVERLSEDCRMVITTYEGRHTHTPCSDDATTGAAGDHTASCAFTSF

Sequence	binding signal
TTGATTTCGTTGGGGTTTGCGTTGCGTGCGGAGGACGGGGCGGAGTCACCTAGTGCAG	15200 fluorescence intensity (a.u.)
CCCAAAGTATTGATCGTTTTTGTTTATCATTTTGCTGGATCGGAGTCACCTAGTGCAG	10300 fluorescence intensity (a.u.)
CCTTTCCTAAGTCTCTGTTTTAACATCTCTATTGGGGCATCGGAGTCACCTAGTGCAG	8940 fluorescence intensity (a.u.)
CAGGGGTGGGTGTTAGCTGTTGTGCAAGAAGTGGTGTTTGCGGAGTCACCTAGTGCAG	10600 fluorescence intensity (a.u.)
GTGCCTGTTTGCTTCAGTGATGCTGGTGGTGGTTGCCTAACGGAGTCACCTAGTGCAG	9460 fluorescence intensity (a.u.)
TTGGTCGCATTTCGGGTGGTGGTGGTGGTGGTGGTGGTGGCGGAGTCACCTAGTGCAG	13200 fluorescence intensity (a.u.)
CGTGTGGGTGGGTGGGTGGAGTGGACTGGTTTCTGTGAGCCGGAGTCACCTAGTGCAG	18500 fluorescence intensity (a.u.)
TTTTTAATAGATGACGCTGTTGACTTTTTCCCACATGTTTCGGAGTCACCTAGTGCAG	24200 fluorescence intensity (a.u.)
ACTCTTATTGTTCAAATGAAAATGCTAGGGGTATAACTGCCGGAGTCACCTAGTGCAG	8340 fluorescence intensity (a.u.)
GCCGATAGAGGCATGGGGTTTGTTCAGATTGATGTCATTTCGGAGTCACCTAGTGCAG	9370 fluorescence intensity (a.u.)
ATCCTAAAATGTTTGACACCATTGACTTTTTTAAAAATGTCGGAGTCACCTAGTGCAG	8790 fluorescence intensity (a.u.)
ATATATATATATATATATATAGACGTATTCCTGTATCCGCCGGAGTCACCTAGTGCAG	21000 fluorescence intensity (a.u.)
CCCGGCCTTAGCATACTATTATTTTAGCACTAATCTTAACCGGAGTCACCTAGTGCAG	9300 fluorescence intensity (a.u.)
ATTGTTATGTTCCTTTGTTTTCTTATAAATATAATTTAATCGGAGTCACCTAGTGCAG	9560 fluorescence intensity (a.u.)
CTCTTGCTCTGCTCTGTTTTTGGCCCATCCTCACCCACAACGGAGTCACCTAGTGCAG	10600 fluorescence intensity (a.u.)
CACAGATCATTACACACTGTTTGAGCATCTCTCTATTCCTCGGAGTCACCTAGTGCAG	8320 fluorescence intensity (a.u.)
GTCTTATTGTGGTTGGGAGTTTAACGGTGTACCGAAGAAACGGAGTCACCTAGTGCAG	8780 fluorescence intensity (a.u.)
CTCCCTCTATCAAAAAAATGTTTGACGCCGTTGACTTTTTCGGAGTCACCTAGTGCAG	25600 fluorescence intensity (a.u.)
AGTATCAAGCGATACAGGAGCTCCTCACTCCATCTCTCTACGGAGTCACCTAGTGCAG	8330 fluorescence intensity (a.u.)
TCCGTTTTTTAATAGATGACGCCGTTGACTTTTTCTCACACGGAGTCACCTAGTGCAG	31700 fluorescence intensity (a.u.)
AGCAGTTAACCCACCGTACAACAAAATCAATCAGTTTCTTCGGAGTCACCTAGTGCAG	8270 fluorescence intensity (a.u.)

Sequence	binding signal
ATCGTTTGGGGTCATTTTCTGCGGTTTGGTGGTGTTGTGCCGGAGTCACCTAGTGCAG	11100 fluorescence intensity (a.u.)
TTACTACTTCACCGTCTCTTTTTCTTCCTCAGCGCACAAACGGAGTCACCTAGTGCAG	9610 fluorescence intensity (a.u.)
GGGTGAAAATGTCTGGTTTTGTGGTTTAAGGGTGTAATTCCGGAGTCACCTAGTGCAG	8700 fluorescence intensity (a.u.)
TCCGTCTGTCTATAGCTACTATTAAAGGAGGGGAGGCTCTCGGAGTCACCTAGTGCAG	8130 fluorescence intensity (a.u.)
TGTTATTATTGCCGTTGTCTTTATTTTTCTTTTTTGAAAACGGAGTCACCTAGTGCAG	9580 fluorescence intensity (a.u.)
AACCACCACAAGCCGTTAACCCCGTTGTTTACCTCCTCCTCGGAGTCACCTAGTGCAG	8190 fluorescence intensity (a.u.)
CACGTCGCCTCGTTTCTTGCCTCGCCGCTCGTCACTCGGCCGGAGTCACCTAGTGCAG	9810 fluorescence intensity (a.u.)
AAGGGTGTATTTATTGGTGCAATAGCGTTTTTGTTTGACCCGGAGTCACCTAGTGCAG	8690 fluorescence intensity (a.u.)
CTCTGAATGGCCTTGTCACCCTTTTTATTCATTCATGCTCCGGAGTCACCTAGTGCAG	9200 fluorescence intensity (a.u.)
TTCCTTTTGTCCTCCATGCTCTCTGTATGTCGGTATTTTACGGAGTCACCTAGTGCAG	10500 fluorescence intensity (a.u.)
CCAGACAGCTTCAGTTTGCAACGTACCCAAGTAAGAAACACGGAGTCACCTAGTGCAG	9150 fluorescence intensity (a.u.)
CTTCTGCTTGGTGTGTTGTGTGTTTTACCTTGAGTTATCTCGGAGTCACCTAGTGCAG	8480 fluorescence intensity (a.u.)
AACTAACTGGCACGCCCTCATATCACCAACCTTTGGACCTCGGAGTCACCTAGTGCAG	8560 fluorescence intensity (a.u.)
GGTGGTGGTGGTGGTGGATCGGGTGGCTTTGGCTGAGATGCGGAGTCACCTAGTGCAG	18100 fluorescence intensity (a.u.)
ATTGATATCAAACCGTTTCTTTTGTCATATTCGTCATTTCCGGAGTCACCTAGTGCAG	17700 fluorescence intensity (a.u.)
AAATTTATTGTTTGGCTGGAAGACGTGGGGTTTTAAGAGGCGGAGTCACCTAGTGCAG	8370 fluorescence intensity (a.u.)
ATCTTTTTCTACTATCACTATATCATATTCTATTTTTTTTCGGAGTCACCTAGTGCAG	10500 fluorescence intensity (a.u.)
GCCGGCGCCGGTGGCGTGCGGTCGTGGGCGGGAGGTGGTGCGGAGTCACCTAGTGCAG	12300 fluorescence intensity (a.u.)
CGTTCTCTCTCTCCTAGAACCACAGTTCAACCACTGTTTCCGGAGTCACCTAGTGCAG	8580 fluorescence intensity (a.u.)
GTGTCATTCTCCTCACACGCCGGTCTCCATGAGCGAGTTTCGGAGTCACCTAGTGCAG	8110 fluorescence intensity (a.u.)
GGTCTTGCTAGTTGGCCATGTGAGAGTGAGACCGGGTCTCCGGAGTCACCTAGTGCAG	50700 fluorescence intensity (a.u.)
